Screening results: PubChem, National Center for Advancing Translational Sciences (NCATS)
This is a sample that favours compounds with a hit; in the whole collection about 1.3% have one here.
BRCA1 expr up = BRCA1 expression activation. MCF7-BRCA1-FFLuc reporter, luminescence, 48 h; response scale: scaled: vehicle 0%, 10 µM genistein 100%. Potency, µM (doses to about 46.1 µM), for inactives: at the top dose activation, actives largely listed as activators. hit rate 1.1% among 380,000; also: potency is read from the fitted curve at half-maximal effect; nearly all actives have a fitted effect of over 80% in size
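First, MCF7-BRCA1-FFLuc cells (2000/well) attach for 2 h; next, compounds are pin-added and incubated 48 h at 37 °C; finally, luciferase reagent is added and luminescence read after 15 min.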
IL2 activator = activators of IL-2; IL-2 activation reporter assay, cell-based qHTS; stimulated with anti-CD3/CD4/CD28 beads; in transgenic mouse T cells; activation, % (series mostly up to about 46 µM); hit rate 0.065% among 360,000; AID 652025; in the data active = activation above about 50%; inconclusive = mostly about 30% to 49%; also: 0% is about no effect
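Readout is EGFP and DsRed signal by fluorescent plate cytometry after 18 h at 37 degrees C. Transgenic mouse T cells (750/well) received compound for 60 min before bead stimulation (anti-CD3, anti-CD4, anti-CD28); memory T cells served as non-tolerant control.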
TCR activator = activators of T cell receptors; Potency, µM (doses to about 9.22 µM), without a hit: at the highest dose activation of IL-2 secretion, hits mostly activators; AID 504894; primary human leukocytes, anti-CD3, IL-2 HTRF, 48 h; 330,000 tested, under 10 active; also: % of control where 0% means no effect
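Primary human leukocytes receive a-CD3 beads and test compound and are incubated 48 hr. Secreted IL-2 is then assayed by HTRF, measuring 665nm acceptor emission after 320nm excitation of the europium donor.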
p53 reactivator = restores transcriptional activity of mutant p53 | H1299 p53-A138V BP100-luciferase reporter, luminescence, 24 h | Potency, µM (doses to about 92.2 µM), without a hit: top-dose activity change, positive = activation, actives largely listed as activators | hit rate 0.063% among 320,000 | AID 504706; also: potency is read from the fitted curve at half-maximal effect; % of control where 0% means no effect; nearly all actives have a fitted effect of over 45% in size
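p53-null H1299 cells stably carrying temperature-sensitive p53-A138V and a BP100-luciferase reporter were pinned with compounds (4-point, 1:5 series) and held 24 hrs at 37 deg C. Luminescence was read 10 min after detection reagent.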
Mito fusion yeast = blocks mitochondrial division or promotes mitochondrial fusion; hit rate 0.23% among 320,000; S. cerevisiae fusion-defective mutant growth rescue, CellTiterGlo 48 h; Potency, µM (series often up to 46.1 µM), for the others: top-dose growth rescue (activation), actives largely listed as activators; also: potency is read from the fitted curve at half-maximal effect; % of control where 0% means no effect; nearly all actives have a fitted effect of over 45% in size
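S. cerevisiae fusion-defective temperature-sensitive mutants (e.g. fzo1-1, mgm1-5) grown 48 h at 37C in YPEG (ethanol/glycerol non-fermentable) medium with 23 nl compound per well; growth rescue read as CellTiterGlo luminescence.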
The depositor's hits bear a star; ? = inconclusive; . = no result shown; [ ] = dose if it differs, or a comment. Unless noted, calls follow the shape of the dose curve; as a rule, active = well fitted curve in the direction sought with a large enough effect; inconclusive = small, poorly fitted or top-dose-only effect, or another doubt; inactive = no such curve, though single readings can be large; an effect the other way counts as inactive or inconclusive.

SMILES | BRCA1 expr up | IL2 activator | TCR activator | p53 reactivator | Mito fusion yeast
COC(=O)c1ccccc1OCc1cc(=O)oc2ccc(C)cc12 | -30% | -1 | . | . | .
CCCCOc1ccc(-c2nnc(N)s2)cc1 | 6.3µM* | -2 | -7% | 14% | 29%
CSc1ccc(/C=N/n2c(C)nnc2C)cc1 | -6% | 0 | 4% | 11% | 3%
CCCCn1c(C)cc2c(c1=O)C1O[C@](c3ccc(OC)cc3)(Cc3cc(OC)c(OC)cc31)O2 | . | . | . | . | -2%[9.22 µM]
COc1cc2c(NC3CCN(C)CC3)nc(N3CCCN(C)CC3)nc2cc1OCCCN1CCOCC1 | -22% | . | . | . | .
COc1ccc(C)cc1NC(=O)c1ccc2c(c1)nnn2C1CCCC1 | -38% | . | . | . | .
Cc1ccc(CNc2nc3ccccc3n2C)o1 | 4µM* | 2 | . | ? | -6%
O=C(C[n+]1cccc2cc(Cl)ccc21)c1ccc2c(c1)CCCC2 | 12% | . | . | . | .
O=c1[nH]c2ccccc2nc1/C=C/c1ccccc1 | 4µM* | 0 | -4% | 8% | 0%
CC(C)Cc1ccc(/C=C/C(=O)NC2CC2)cc1 | 5.6µM* | 0 | -1%[46.1 µM] | ? | ?
O=S(=O)(Nc1nc2ccccc2nc1N1CCc2ccccc2C1)c1ccc(Br)cc1 | -65% | -3 | -8%[46.1 µM] | ? | 10%
COC(=O)CC1Oc2ccc(Cl)cc2-n2cc(-c3ccc(C)cc3)nc21 (stereo not given) | -11% | . | . | . | .
CCCOc1ccc(C(=O)Nc2ccccc2[N+](=O)[O-])cc1 | 3.2µM* | 2 | 2% | . | .
O/N=C(/C[n+]1cccc(Br)c1)c1ccc2ccccc2c1 | -4% | . | . | . | .
CC(=O)c1cccc(Nc2ccc(Br)cc2)c1 | 10µM* | 0 | . | . | .
CC(=O)N1N=C(c2ccc(C)cc2)OC1c1ccc(C(C)C)cc1 (stereo not given) | 7.9µM* | 3 | 2% | ? | -3%
O=C(CSc1nc2ccccc2n1Cc1cccc(C(F)(F)F)c1)NCc1ccccc1 | 0% | . | . | . | .
O=C(COc1ccccc1)Nc1nc2ccccc2[nH]1 | 13µM* | 0 | -1% | 8% | 1%
Cn1cccc1C(=O)NC1CCCCCC1 | 10µM* | 0 | -5% | 7.1µM* | 5%
Cc1ccc(N2NC(=O)/C(=C/c3ccc(-c4ccc(Cl)c(C(=O)O)c4)o3)C2=O)cc1 | 5% | -1 | 1% | 3% | 10%
Cc1cc(NC(=O)c2ccc3[nH]c(C)c(C)c3c2)ccn1 | 25% | -2 | 13% | 9% | -20%
COc1ccccc1C(=O)Nc1ccc2c(c1)nc(CCNC(C)=O)n2C | 10µM* | -3 | . | ? | -2%
c1ccc(Nc2nc(NCc3ccco3)nc3nccnc23)cc1 | -48% | . | . | . | .
O=C(CSc1nc(N2CCCCC2)nc(N2CCCCC2)n1)c1ccccc1 | -35% | -1 | 0% | -4% | -5%
CCSc1nc(CC)c2c(c1C#N)CCCC2 | 16% | 0 | -1%[46.1 µM] | -15% | 8.9µM*
SMILES | BRCA1 expr up | IL2 activator | TCR activator | p53 reactivator | Mito fusion yeast
COC(=O)c1ccccc1S(=O)(=O)Oc1ccc(-c2ccc(C(=O)O)cc2)cc1 | -6% | -1 | 11% | 1% | 14%
CCc1ccc2oc(-c3ccc(C)c(NC(=O)COc4ccccc4Cl)c3)nc2c1 | -3% | . | . | . | .
Cc1cccc(NC(=O)CNc2cc(C)ccc2C)c1 | 13µM* | -2 | -55% | 4% | 2%
COc1cccc(C2=N/C(=C\N(C)C)C(=O)O2)c1 | 11µM* | -1 | -4% | 8% | -8%
CCN(CC)C(=O)Cn1c(C)c(/C=C/c2cc[n+](C)cc2)c2ccccc21 | -26% | 115* | 4% | . | 0%
COc1ccc(C2Nc3ccccc3C(=O)N2c2cccc3ccccc23)cc1COc1c(C)cccc1C (stereo not given) | -3% | . | . | . | .
Cc1ccc(NC(=O)Nc2cccs2)cc1 | 1.3µM* | -1 | -4% | ? | 13%
CN(C)/C=C(\C#N)C(=O)Nc1ccc(F)cc1 | ? | -2 | 1% | 4% | -1%
O=C(NCC1CC1)c1ccc2c3n(nc2c1)-c1ccc(Cl)cc1CO3 | 2.5µM* | 0 | 2% | . | .
C[C@@H](NC(=O)CN(c1ccccc1)S(=O)(=O)N(C)C)c1ccccc1 | 12% | . | . | . | .
O=C(COc1ccccc1C(=O)Nc1cccc([N+](=O)[O-])c1)Nc1ccc(Br)cc1 | -2% | . | . | . | .
Oc1ccccc1C1C=C(c2ccc3c(c2)OCO3)NC(c2cccc(F)c2)N1 (stereo not given) | -4% | . | . | . | .
CCc1nnc(NC(=O)CSc2nnc(-c3ccco3)n2CCOC)s1 | 27% | 4 | 5% | -1% | 5.6µM*
CCc1ccc2nc(N3CCN(C(=O)C(C)(C)C)CC3)sc2c1 | 13µM* | 1 | 9% | 3% | 10%
CSc1ccc(/C=C2\C=Cc3ccccc32)cc1 | 0% | . | . | . | .
COc1cccc(NC(=O)c2ccccc2F)c1 | 7.9µM* | 0 | -4% | 25% | 1%
COC(=O)CN1C(=O)S/C(=C/c2cc(C)n(C)c2C)C1=O | 13µM* | -2 | 0% | 11% | 5%
O=C(NC(=S)Nc1cccnc1Cl)c1ccco1 | 10µM* | 0 | 5% | 22% | 16%
Cc1ccc(NC(=O)N2CCC(c3ccccc3)C2)cc1C (stereo not given) | 2.8µM* | -3 | -3% | 18% | 2%
Cc1ccccc1NS(=O)(=O)c1ccc2[nH]cc(C(=O)NC3CCCCC3)c(=O)c2c1 | . | . | . | . | -5%
O=C(N/N=C/c1c(F)cccc1Cl)c1cc(C2CC2)[nH]n1 | 11µM* | 0 | 12% | ? | 7%
CN1CCS/C1=C/C=C1/SC(=S)N(Cc2ccccc2)C1=O | 13µM* | 3 | 14%[46.1 µM] | ? | ?
COc1ccc(C(=O)Nc2ccc(SC(F)F)cc2)cc1 | 1.3µM* | 0 | 10%[46.1 µM] | ? | 2%
COCc1nc2oc3ccc(C)cc3c(=O)c2cc1C(=O)OC | 3.2µM* | 0 | -5% | 2% | -8%
O=c1c2c3c(sc2nc2n1CCCCC2)CCCCC3 | . | . | . | . | 11%
CCOC(=O)c1ccc(N2C(=O)c3n[nH]c(-c4ccco4)c3C2c2cccc(O)c2)cc1 (stereo not given) | -78% | . | . | . | .
O=C(NCC1CCCO1)c1ccccc1 (stereo not given) | 1% | 1 | 9% | . | -3%
Cc1ccc(C)c(NC(=O)C2CCCN(S(=O)(=O)c3cccc4nsnc34)C2)c1 (stereo not given) | 26% | . | . | . | .
